Source: PubChem BioAssay (Tox21)
Results filed as inconclusive are left out. Calls of active or inactive are those of the source. Unless noted, the call rests on the fitted dose curve; in most records, active means well fitted curve in the direction sought with a large enough effect in the repeat runs; inconclusive means weak or mixed curves; inactive means no such curve, though single readings can be large; an effect the other way counts as inactive or inconclusive.

Key:
[1] = molecular target: Aryl hydrocarbon receptor (Homo sapiens) (UniProt P35869); experiment: qHTS assay to identify small molecule that activate the aryl hydrocarbon receptor (AhR) signaling pathway (AID 743085);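 further: HG2L7.5c1 human HepG2 liver cells with stably integrated DRE-driven firefly reporter; series mostly up to about 70 µM; nearly all actives have a fitted effect of over 15% in size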
Procedure, shortened: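 Luminescence (ONE-Glo) from a dioxin-responsive-element luciferase reporter in HG2L7.5c1 HepG2 cells after 24 hr compound exposure at 37C; viability measured by CellTiter-Fluor fluorescence beforehand.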

[2] = molecular target: Peroxisome proliferator-activated receptor gamma (Homo sapiens) (UniProt P37231); experiment: qHTS assay to identify small molecule agonists of the peroxisome proliferator-activated receptor gamma (PPARg) signaling pathway (AID 743094; active means well fitted activation curve with a large enough effect in the signal ratio in the repeat runs, not every such curve was filed as active; the % refers to the signal ratio)
Procedure, shortened: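 Agonist activity was taken from a beta-lactamase reporter (FRET substrate, 1 h at room temperature) in HEK293H cells carrying a PPARg UAS-bla construct. Compounds in DMSO were incubated 17 h at 37C after a 5 h cell pre-incubation.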

[3] = molecular target: Peroxisome proliferator-activated receptor gamma (Homo sapiens) (UniProt P37231); experiment: qHTS assay to identify small molecule antagonists of the peroxisome proliferator-activated receptor gamma (PPARg) signaling pathway (AID 743191; calls by dose curve; further: series mostly up to about 63 µM; nearly all actives have a fitted effect of over 30% in size)
Procedure, shortened: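 GeneBLAzer PPARg UAS-bla HEK293H cells carrying a UAS-driven beta-lactamase reporter were plated at 3000 cells/well, preincubated 5 h at 37C, then given compound for 17 h at 37C; LiveBLAzer B/G FRET substrate was read after 1 h at room temperature.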

[4] = qHTS assay to identify small molecule antagonists of the peroxisome proliferator-activated receptor gamma (PPARg) signaling pathway - cell viability counter screen (AID 743194); further: nearly all actives have a fitted effect of over 55% in size
Procedure, shortened: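 PPARg-UAS-bla HEK293H cells were plated, rested 5 h at 37 C, then treated with compounds plus rosiglitazone (50 nM final) for 17 h at 37 C; viability was then read by CellTiter-Glo luminescence after 30 min at room temperature.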

[5] = qHTS assay for small molecule agonists of the antioxidant response element (ARE) signaling pathway (AID 743202; active means well fitted activation curve with a large enough effect in the signal ratio in the repeat runs, not every such curve was filed as active; the % refers to the signal ratio)
Procedure, shortened: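 Following a 16 h, 37 C exposure of reporter HepG2 cells (ARE-driven beta-lactamase, 2,000 cells/well) to compounds, FRET substrate was applied for 2 h at room temperature and fluorescence intensity recorded.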

[6] = qHTS assay for small molecule agonists of the antioxidant response element (ARE) signaling pathway - cell viability counter screen (AID 743203; calls by dose curve; further: nearly all actives have a fitted effect of over 55% in size)
Procedure, shortened: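 Viability counter screen: CellTiter-Glo luminescence, read after 30 min at room temperature, in ARE-bla HepG2 wells. Compound exposure lasted 16 h at 37C/5% CO2, following a 5 h pre-incubation of the cells after plating.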

[7] = qHTS assay for small molecule activators of the heat shock response signaling pathway - cell viability counter screen (AID 743209); further: nearly all actives have a fitted effect of over 50% in size
Procedure, shortened: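 Cytotoxicity counter screen run in the same wells as the heat-shock bla reporter assay: HeLa HSE-bla cells, 5 h compound exposure at 37 C, viability read by CellTiter-Glo luminescence.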

[8] = qHTS assay for small molecule activators of the heat shock response signaling pathway (AID 743210; active means well fitted activation curve with a large enough effect in the signal ratio in the repeat runs, with a control signal flat, not every such curve was filed as active; the % refers to the signal ratio; further: series mostly up to about 63 µM)
Procedure, shortened: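 Heat shock element–beta-lactamase HeLa reporter cells; qHTS with compounds for 5 h at 37 C; detection by FRET substrate fluorescence after 2.5 h at RT.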

[9] = qHTS assay to identify small molecule agonists of the peroxisome proliferator-activated receptor delta (PPARd) signaling pathway - cell viability counter screen (AID 743211); further: nearly all actives have a fitted effect of over 55% in size
Procedure, shortened: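 Viability was measured as CellTiter-Glo luminescence (30 min, room temperature) in the same wells as the beta-lactamase readout. GeneBLAzer PPARd UAS-bla HEK293H cells received compound after 5 h plating and were incubated 17 h at 37 C.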

[10] = molecular target: Peroxisome proliferator-activated receptor delta (Homo sapiens) (UniProt Q03181); experiment: qHTS assay to identify small molecule agonists of the peroxisome proliferator-activated receptor delta (PPARd) signaling pathway (AID 743212; calls by dose curve)
Procedure, shortened: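 Beta-lactamase reporter read by fluorescence (LiveBLAzer B/G FRET, 2 h, room temperature). Test agents, in DMSO, incubated at 37 C with PPARd-bla HEK293H cells.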

[11] = molecular target: Peroxisome proliferator-activated receptor delta (Homo sapiens) (UniProt Q03181); experiment: qHTS assay to identify small molecule antagonists of the peroxisome proliferator-activated receptor delta (PPARd) signaling pathway (AID 743215; active means well fitted inhibition curve with a large enough effect in the signal ratio in the repeat runs, not every such curve was filed as active; the % refers to the signal ratio;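 further: cells stimulated with agonist L165041 at 300 nM final during compound exposure; series mostly up to about 62 µM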)
Procedure, shortened: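 Agonist L165041 (300 nM final) added with compound to PPARd-bla HEK293H UAS-bla reporter cells; 17 h incubation at 37 C. Read-out: LiveBLAzer FRET substrate, 2 h at room temperature, fluorescence intensity.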

[12] = qHTS assay to identify small molecule agonists of the farnesoid-X-receptor (FXR) signaling pathway - cell viability counter screen (AID 743218); further: nearly all actives have a fitted effect of over 45% in size
Procedure, shortened: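 Viability counter screen in the same wells: CellTiter-Glo luminescence, 30 min room-temperature incubation, measured after the beta-lactamase read. Cells were GeneBLAzer FXR-UAS-bla HEK 293T, compound-treated 16 h at 37C.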

[13] = qHTS assay to identify small molecule antagonists of the farnesoid-X-receptor (FXR) signaling pathway - cell viability counter screen (AID 743221; active means well fitted cell-killing curve with a large enough effect in the repeat runs, not every such curve was filed as active; further: nearly all actives have a fitted effect of over 50% in size)
Procedure, shortened: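 Cytotoxicity counter screen run in the FXR-bla reporter wells: HEK 293T cells exposed to compound with 50 uM (final) chenodeoxycholic acid for 16 h, 37 C, then viability measured by CellTiter-Glo luminescence after 30 min, room temperature.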

[14] = molecular target: Vitamin D3 receptor (Homo sapiens) (UniProt P11473); experiment: qHTS assay to identify small molecule agonists of the vitamin D receptor (VDR) signaling pathway (AID 743222; calls by dose curve)
Procedure, shortened: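 Agonist mode, beta-lactamase reporter: fluorescence from LiveBLAzer B/G FRET substrate (2 h, room temperature) read after 16 h compound treatment at 37 C of VDR-bla cells, which were pre-incubated 4 h after seeding.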

[15] = qHTS assay to identify small molecule agonists of the vitamin D receptor (VDR) signaling pathway - cell viability counter screen (AID 743224); further: series mostly up to about 63 µM; nearly all actives have a fitted effect of over 50% in size
Procedure, shortened: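 Counter screen run in the same wells as the VDR-bla reporter assay: CellTiter-Glo luminescence, 30 min at room temperature, after 16 h compound treatment at 37C of cells pre-plated for 4 h.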

[16] = qHTS assay to identify small molecule that activate the aryl hydrocarbon receptor (AhR) signaling pathway - cell viability counter screen (AID 743086);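 further: HepG2 liver cells carrying the AhR DRE luciferase reporter; series mostly up to about 70 µM; nearly all actives have a fitted effect of over 45% in size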
Procedure, shortened: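 HepG2-AhR-luc (HG2L7.5c1) cells, 4000/well, were preincubated 5 h at 37C, exposed to compound in qHTS format for 24 hr at 37C, then given CellTiter-Fluor for 30 min; viability was read as fluorescence in the reporter wells.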

[17] = molecular target: Vitamin D3 receptor (Homo sapiens) (UniProt P11473); experiment: qHTS assay to identify small molecule antagonists of the vitamin D receptor (VDR) signaling pathway (AID 743223; active means well fitted inhibition curve with a large enough effect in the signal ratio in the repeat runs, not every such curve was filed as active; the % refers to the signal ratio)
Procedure, shortened: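 Antagonist mode: compound added to VDR-bla cells alongside agonist 1alpha,25-dihydroxyvitamin D3 (3 nM final), incubation 16 h at 37C. Read-out is LiveBLAzer FRET fluorescence, 2 h at room temperature.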

[18] = qHTS assay to identify small molecule antagonists of the peroxisome proliferator-activated receptor delta (PPARd) signaling pathway - cell viability counter screen (AID 743213); further: nearly all actives have a fitted effect of over 50% in size
Procedure, shortened: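 Luminescence from CellTiter-Glo, added after the bla read and incubated 30 min at room temperature, gives viability of HEK293H PPARd-bla cells exposed to compounds for 17 h at 37 C with 300 nM L165041.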

[19] = molecular target: Bile acid receptor (Homo sapiens) (UniProt Q96RI1); experiment: qHTS assay to identify small molecule antagonists of the farnesoid-X-receptor (FXR) signaling pathway (AID 743217; active means well fitted inhibition curve with a large enough effect in the signal ratio in the repeat runs, not every such curve was filed as active; the % refers to the signal ratio)
Procedure, shortened: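 Antagonist mode: chenodeoxycholic acid at 50 uM final stimulates a UAS-driven beta-lactamase reporter in HEK 293T FXR-bla cells during 16 h, 37C compound exposure. Read-out is FRET substrate fluorescence after 2 h at room temperature.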

[20] = molecular target: Bile acid receptor (Homo sapiens) (UniProt Q96RI1); experiment: qHTS assay to identify small molecule agonists of the farnesoid-X-receptor (FXR) signaling pathway (AID 743220; active means well fitted activation curve with a large enough effect in the signal ratio in the repeat runs, not every such curve was filed as active; the % refers to the signal ratio)
Procedure, shortened: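 FXR-UAS-bla HEK 293T cells carrying a UAS-driven beta-lactamase reporter were plated for 5 h at 37C/5% CO2, then exposed to DMSO-dissolved Tox21 10K compounds for 16 h at 37C. A LiveBLAzer B/G FRET substrate was loaded for 2 h at room temperature before fluorescence reading.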

Measured: Potency

Chain of Peroxisome proliferator-activated receptor delta (Homo sapiens) (Q03181 whole entry, looked up): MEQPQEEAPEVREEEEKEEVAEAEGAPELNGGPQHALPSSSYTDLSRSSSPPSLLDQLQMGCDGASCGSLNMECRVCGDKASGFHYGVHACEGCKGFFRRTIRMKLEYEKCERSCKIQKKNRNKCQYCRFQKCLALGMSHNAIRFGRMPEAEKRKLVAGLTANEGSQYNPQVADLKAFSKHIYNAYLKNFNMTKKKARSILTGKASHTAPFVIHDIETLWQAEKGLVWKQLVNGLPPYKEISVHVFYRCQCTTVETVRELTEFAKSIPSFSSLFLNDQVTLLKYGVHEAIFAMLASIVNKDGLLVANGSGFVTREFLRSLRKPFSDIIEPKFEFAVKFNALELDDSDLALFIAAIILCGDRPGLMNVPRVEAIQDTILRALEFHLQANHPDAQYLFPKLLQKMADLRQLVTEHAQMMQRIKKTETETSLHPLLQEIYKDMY
Chain of Bile acid receptor (Homo sapiens) (Q96RI1 whole entry, looked up): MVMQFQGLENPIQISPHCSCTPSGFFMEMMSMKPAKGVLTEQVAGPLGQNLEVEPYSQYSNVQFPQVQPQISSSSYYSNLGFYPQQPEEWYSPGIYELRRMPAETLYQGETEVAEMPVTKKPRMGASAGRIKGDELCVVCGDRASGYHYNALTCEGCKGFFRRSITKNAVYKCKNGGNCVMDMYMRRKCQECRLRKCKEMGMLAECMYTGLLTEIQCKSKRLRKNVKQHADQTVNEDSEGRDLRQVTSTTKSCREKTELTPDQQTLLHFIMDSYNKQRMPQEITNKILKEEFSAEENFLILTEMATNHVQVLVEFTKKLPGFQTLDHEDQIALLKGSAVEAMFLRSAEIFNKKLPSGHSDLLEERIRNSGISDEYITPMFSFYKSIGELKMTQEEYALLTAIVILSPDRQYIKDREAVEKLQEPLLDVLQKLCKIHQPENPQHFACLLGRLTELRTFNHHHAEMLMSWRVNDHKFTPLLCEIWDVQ
Chain of Aryl hydrocarbon receptor (Homo sapiens) (P35869 whole entry, looked up): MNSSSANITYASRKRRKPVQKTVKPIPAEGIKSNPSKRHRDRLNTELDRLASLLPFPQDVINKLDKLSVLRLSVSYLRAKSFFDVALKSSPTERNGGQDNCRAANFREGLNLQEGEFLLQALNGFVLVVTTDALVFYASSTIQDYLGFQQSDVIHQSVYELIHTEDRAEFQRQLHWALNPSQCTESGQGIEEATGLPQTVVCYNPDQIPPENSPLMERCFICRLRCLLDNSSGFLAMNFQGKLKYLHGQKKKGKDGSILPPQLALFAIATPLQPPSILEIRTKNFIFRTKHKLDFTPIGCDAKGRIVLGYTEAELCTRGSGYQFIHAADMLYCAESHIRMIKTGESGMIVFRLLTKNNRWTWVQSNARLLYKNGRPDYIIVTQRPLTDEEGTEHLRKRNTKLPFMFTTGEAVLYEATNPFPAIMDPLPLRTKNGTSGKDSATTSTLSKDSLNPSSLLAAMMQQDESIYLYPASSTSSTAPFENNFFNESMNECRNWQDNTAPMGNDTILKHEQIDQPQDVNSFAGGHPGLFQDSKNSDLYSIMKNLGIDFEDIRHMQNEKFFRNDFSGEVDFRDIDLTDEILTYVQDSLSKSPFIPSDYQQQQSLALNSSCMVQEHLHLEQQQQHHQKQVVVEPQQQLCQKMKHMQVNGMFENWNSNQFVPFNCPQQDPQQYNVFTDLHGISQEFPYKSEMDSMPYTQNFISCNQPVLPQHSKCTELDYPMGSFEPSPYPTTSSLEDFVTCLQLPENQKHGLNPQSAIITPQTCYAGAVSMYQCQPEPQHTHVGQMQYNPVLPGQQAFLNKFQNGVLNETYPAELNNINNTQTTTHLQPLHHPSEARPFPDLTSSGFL
Chain of Vitamin D3 receptor (Homo sapiens) (P11473 whole entry, looked up): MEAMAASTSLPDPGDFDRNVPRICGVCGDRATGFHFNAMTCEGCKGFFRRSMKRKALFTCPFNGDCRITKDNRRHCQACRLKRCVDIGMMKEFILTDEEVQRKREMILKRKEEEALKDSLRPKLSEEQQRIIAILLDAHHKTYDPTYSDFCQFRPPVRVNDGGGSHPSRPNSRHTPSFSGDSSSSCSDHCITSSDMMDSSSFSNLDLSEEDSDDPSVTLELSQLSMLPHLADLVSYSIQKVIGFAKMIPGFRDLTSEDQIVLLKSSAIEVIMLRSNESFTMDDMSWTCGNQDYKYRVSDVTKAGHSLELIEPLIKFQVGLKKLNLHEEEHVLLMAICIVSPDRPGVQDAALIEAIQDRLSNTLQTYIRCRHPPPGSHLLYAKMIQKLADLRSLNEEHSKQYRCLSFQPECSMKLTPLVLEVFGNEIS
Chain of Peroxisome proliferator-activated receptor gamma (Homo sapiens) (P37231 whole entry, looked up): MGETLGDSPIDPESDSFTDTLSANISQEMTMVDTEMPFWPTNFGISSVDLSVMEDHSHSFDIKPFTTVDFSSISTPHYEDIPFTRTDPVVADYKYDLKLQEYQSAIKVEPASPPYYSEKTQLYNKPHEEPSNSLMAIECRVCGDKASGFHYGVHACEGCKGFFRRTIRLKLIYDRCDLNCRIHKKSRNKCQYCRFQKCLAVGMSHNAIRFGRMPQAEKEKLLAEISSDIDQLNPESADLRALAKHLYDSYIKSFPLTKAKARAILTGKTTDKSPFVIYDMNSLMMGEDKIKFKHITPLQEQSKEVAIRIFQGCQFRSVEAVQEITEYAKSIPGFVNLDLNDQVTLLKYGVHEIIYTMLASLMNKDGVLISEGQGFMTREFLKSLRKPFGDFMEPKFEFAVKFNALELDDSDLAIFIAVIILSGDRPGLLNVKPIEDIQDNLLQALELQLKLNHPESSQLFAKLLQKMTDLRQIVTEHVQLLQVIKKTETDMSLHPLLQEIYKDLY

C=CCCC(=O)O
not listed: [16] | [17] | [18] | [19] | [20]
inactive: all other assays above

CC(C)COC(=O)c1ccc(N)cc1
not listed: [1] | [11] | [14] | [15] | [18] | [19] | [20]
inactive: all other assays above

CC(C)(C)C(=O)c1ccccc1
not listed: [2] | [3] | [4] | [20]
inactive: all other assays above

COc1cc2c(cc1OC)-c1cc3ccc(OC)c(OC)c3c[n+]1CC2
not listed: [1] | [8] | [10] | [11] | [17] | [18] | [19] | [20]
inactive: all other assays above

O=C(CO)[C@@H](O)[C@H](O)[C@H](O)CO
inactive: [1] | [16] | [4] | [5] | [6] | [8] | [9] | [13] | [15]

O=C(O)CCSCCC(=O)O
not listed: [1] | [14] | [17] | [18] | [19] | [20]
inactive: all other assays above

[K+]
not listed: [2] | [3] | [5] | [17] | [20]
inactive: all other assays above

C=C(C)C(=O)OCCOCCOCCOCCOC(=O)C(=C)C
not listed: [2] | [3] | [4] | [5] | [10] | [11] | [15] | [20]
inactive: all other assays above

CC(C)(C#N)Nc1nc(Cl)nc(NC2CC2)n1
not listed: [1] | [15] | [17]
inactive: all other assays above

CNCCO
not listed: [1] | [5] | [12] | [14] | [17]
inactive: all other assays above

NS(=O)(=O)Cc1noc2ccccc12
not listed: [1] | [10] | [11] | [14] | [17] | [20]
inactive: all other assays above

C=CC(=O)OCCCl
not listed: [1] | [10] | [11]
inactive: all other assays above

CCOC(=O)OC(C)OC1=C(C(=O)Nc2ccccn2)N(C)S(=O)(=O)c2ccccc21 (centres undefined)
not listed: [1] | [7] | [14] | [17] | [19] | [20]
inactive: all other assays above

Cc1ccc(-c2ncc(Cl)cc2-c2ccc(S(C)(=O)=O)cc2)cn1
not listed: [1] | [5] | [10] | [11] | [18] | [20]
inactive: all other assays above

C[C@@H]1CCC[C@H](C)N1
not listed: [1] | [2] | [10] | [11] | [14] | [19] | [20]
inactive: all other assays above

CC(C)C1CCC(O)CC1 (centres undefined)
not listed: [1] | [5] | [10] | [11] | [12] | [19] | [20]
inactive: all other assays above

CC(C)(C)OC(=O)c1cccc(N)c1
not listed: [1] | [2] | [18] | [19] | [20]
inactive: all other assays above

CN(C)C(=O)Oc1cccc([N+](C)(C)C)c1
not listed: [1] | [3] | [12] | [15]
inactive: all other assays above
